Molecules are shown by their SMILES. The panel holds about 83,000 compounds, 20% with a hit somewhere; the sample as a whole holds those more often.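 The endpoint reported here, percent growth, reads 100 for growth as untreated, 0 for no net growth and -100 for all cells dead.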 A number with no mark means an inactive call. Calls of active or inactive are those of the source. Rule for the calls: active = growth percent below 10; inactive = the rest.

Experimental findings from PubChem BioAssay (NCI) are described below.

The subject of the first experiment is HCT-116 colon. As to the kind of experiment: NCI-60 one-dose screen, 48 h (100 = growth as untreated, 0 = no growth, -100 = all killed). The conditions noted are these: 10 µM.
`CCCOCC(O)CNCCN` (configuration not stated): the growth was 104%.

Take `CCCC(C)c1ccc(OCCCCCCN2CCNCC2)cc1` (configuration not stated): the growth was -6% (active).

As for `Nc1cc(O)cc(O)c1`, the growth was 95.8%.

Take `Cc1cc(C(C)(C)CC(C)(C)C)ccc1OCCOCC[N+](C)(C)Cc1ccccc1`: the growth was -97.4% (active). For `CC(C)c1[nH]nc2c(NCc3ccc(-c4ccccn4)cc3)nc(SCCN)nc12`, the growth was 5.28% (active).

Take `CC(=O)c1c(O)cc2c3c1OC(C)(C)C1CCC(C)(CC31)O2` (configuration not stated): the growth was 86.8%. For the compound `CN(C)CCCN1c2ccccc2Sc2ccc(C(F)(F)F)cc21`, the growth is 1.99% (active). As to `CNC(=O)c1cc(Oc2ccc(NC(=O)Nc3ccc(Cl)c(OC4CCCCC4)c3)c(F)c2)ccn1`, the growth was 11.9%. `O=C(Nc1cccc(F)c1)Nc1cccc(Cl)c1`: the growth was 92.3%. Same read-out and setting: to `CCN(CC)CC(O)CNc1ccnc2cc(Cl)c(Cl)cc12` (configuration not stated) belongs 64.2%. Consider `CCCCCCOc1ccc(/C=C/C(=O)c2ccc(B(O)O)cc2)cc1`, for which the growth was 55.6%. With `CC1(C)CC(OCCCC[P+](c2ccccc2)(c2ccccc2)c2ccccc2)CC(C)(C)N1O`, the growth is 12.4%. Regarding `Fc1cc(-c2ncc(-c3cc(F)c(F)c(F)c3)c(NC3CCCCCC3)n2)cc(F)c1F`, the growth is 101%. Still for that read-out and setting: the figure for `COc1c(C)c(C)c(OC)c2c1[nH]c(=O)c1c3cccnc3cn21` is 104%; for `CC1(C)CCc2cc(-c3ccn(S(=O)(=O)c4ccc(Cl)cc4)n3)ccc2O1` it is 61.1%. The same measure, in the same setting: to `O=C(NC1CCCC1)c1ccc(N2CCC(NCc3cccc(C(F)(F)F)c3)CC2)cc1` belongs 86.5%; to `CC1=CC2OC34COC3CC(OC(=O)C(F)(F)F)C4(C)C2(C)CC1` (configuration not stated), 96.6%. The same measure, in the same setting: the figure for `CCCCOCCOCCOCc1cc2c(cc1Br)OCO2` is 94.9%.

`CCCCCCCCCCN=C(c1ccc(N(C)C)cc1)c1ccc(N(C)C)cc1`: the growth was 15.3%. On to `COc1cccc2c1C(=O)c1c(O)c3c(c(O)c1C2=O)C[C@@](O)(C(=O)COC(=O)c1cccnc1)C[C@@H]3OC1CC(N)C(O)C(C)O1` (some centres not stated), for which the growth is 6.26% (active). Consider `COc1ccc(/C(=C/c2cc(OC)c(OC)cc2[N+](=O)[O-])C(=O)O)cc1`, for which the growth is 116%. Consider `Nc1ccccc1NC(=O)CCCCCCC(=O)Nc1ccc2c(c1)/C(=C/c1ccc[nH]1)C(=O)N2`, for which the growth was 17%. Turning to `CCOC(=O)c1c(C)n(-c2ccc(Cl)cc2)c2ccc(OC(=O)/C=C/c3ccccc3)cc12`, the growth is 90.6%. Still for that read-out and setting: to `Cc1nnc2c3nnc(-c4ccc(Cl)cc4)n3c3ccccc3n12` belongs 101%; to `CCOc1ccc2c(c1)CC[C@@H]1[C@@H]2CC[C@]2(C)[C@@H](O)[C@@H](O)C[C@@H]12`, 104%; to `COC(=O)[C@]12CC[C@@H](C)[C@H](C)[C@@H]1C1=CC[C@@H]3[C@@]4(C)CC(=O)[C@H](O)[C@@](C)(CO)[C@@H]4C(=O)C[C@@]3(C)[C@]1(C)CC2`, -43.1% (active). Still for that read-out and setting: to `CCCCn1c(=O)[nH]c2c(c1=O)C(c1ccc(Cl)cc1)c1c([nH]c(=O)n(CCCC)c1=O)N2` belongs 96.6%; to `CCC(CCNc1cc(OC)cc2cccnc12)CN1C(=O)c2ccccc2C1=O` (configuration not stated), 99.5%. In the case of `COc1ccc(C(=O)c2sc3nc(-c4cccs4)ccc3c2N)cc1OC`, the growth was 43.3%.

Regarding `O=C/C=C/c1ccc([N+](=O)[O-])cc1Cl`, the growth is 2.9% (active). Same read-out and setting: to `C/C(=N\NC(=O)c1sc(=S)n(C)c1N)c1cc2ccccc2o1` belongs 59.1%. Still for that read-out and setting: to `Cc1ccc(-c2cc(C(=O)Nc3ccc(S(=O)(=O)N4CCCCC4)cc3)[nH]n2)c(O)c1` belongs 43.5%; to `CC(=O)OC1Oc2ccccc2-c2oc(=O)c(-c3ccc(F)cc3)cc21` (configuration not stated), 86.5%.

For the compound `COc1ccc(Nc2nc(NCc3ccccc3)c3ccccc3n2)cc1`, the growth was 29.8%. Consider `CCOC(=O)c1c(O)c2cc(-c3ccccc3)nc(OCC)c2c(=O)n1C`, for which the growth is 87.7%. On the same count and under the same terms, to `COc1ccc(-c2nnc(SCC(=O)c3ccccc3)o2)cc1` belongs 78.9%; to `CC(=O)Oc1c(C)c(C)c2c(c1C)CCC(C)(CC(=O)OCCCCCCCCCCC[P+](c1ccccc1)(c1ccccc1)c1ccccc1)O2` (configuration not stated), -95.6% (active). With `Cc1ccccc1[P+](Cc1ccccc1)(c1ccccc1)c1ccccc1`, the growth is 12.7%.

The next experiment has as its system HCC-2998 colon. The description is as above. The conditions noted are these: 10 µM.
On to `CCCOCC(O)CNCCN` (configuration not stated), for which the growth was 131%. Same read-out and setting: to `CCCC(C)c1ccc(OCCCCCCN2CCNCC2)cc1` (configuration not stated) belongs -71.4% (active); to `Nc1cc(O)cc(O)c1`, 98.5%; to `Cc1cc(C(C)(C)CC(C)(C)C)ccc1OCCOCC[N+](C)(C)Cc1ccccc1`, -60.6% (active).

As for `CC(C)c1[nH]nc2c(NCc3ccc(-c4ccccn4)cc3)nc(SCCN)nc12`, the growth is -22.9% (active). Still for that read-out and setting: to `CC(=O)c1c(O)cc2c3c1OC(C)(C)C1CCC(C)(CC31)O2` (configuration not stated) belongs 115%. On the same count and under the same terms, the figure for `CN(C)CCCN1c2ccccc2Sc2ccc(C(F)(F)F)cc21` is -65.9% (active). The same measure, in the same setting: the figure for `CNC(=O)c1cc(Oc2ccc(NC(=O)Nc3ccc(Cl)c(OC4CCCCC4)c3)c(F)c2)ccn1` is 82.6%. For `O=C(Nc1cccc(F)c1)Nc1cccc(Cl)c1`, the growth is 89.9%. In the case of `CCN(CC)CC(O)CNc1ccnc2cc(Cl)c(Cl)cc12` (configuration not stated), the growth was 102%. On the same count and under the same terms, to `CCCCCCOc1ccc(/C=C/C(=O)c2ccc(B(O)O)cc2)cc1` belongs 95.6%. Still for that read-out and setting: the figure for `Fc1cc(-c2ncc(-c3cc(F)c(F)c(F)c3)c(NC3CCCCCC3)n2)cc(F)c1F` is 127%; for `COc1c(C)c(C)c(OC)c2c1[nH]c(=O)c1c3cccnc3cn21` it is 120%; for `CC1(C)CCc2cc(-c3ccn(S(=O)(=O)c4ccc(Cl)cc4)n3)ccc2O1` it is 94.3%.

With `O=C(NC1CCCC1)c1ccc(N2CCC(NCc3cccc(C(F)(F)F)c3)CC2)cc1`, the growth is 41.2%. On the same count and under the same terms, to `CC1=CC2OC34COC3CC(OC(=O)C(F)(F)F)C4(C)C2(C)CC1` (configuration not stated) belongs 98.3%; to `CCCCOCCOCCOCc1cc2c(cc1Br)OCO2`, 108%; to `CCCCCCCCCCN=C(c1ccc(N(C)C)cc1)c1ccc(N(C)C)cc1`, 52.6%. With `COc1cccc2c1C(=O)c1c(O)c3c(c(O)c1C2=O)C[C@@](O)(C(=O)COC(=O)c1cccnc1)C[C@@H]3OC1CC(N)C(O)C(C)O1` (some centres not stated), the growth was -50.3% (active).

For `COc1ccc(/C(=C/c2cc(OC)c(OC)cc2[N+](=O)[O-])C(=O)O)cc1`, the growth was 107%. Same read-out and setting: the figure for `Nc1ccccc1NC(=O)CCCCCCC(=O)Nc1ccc2c(c1)/C(=C/c1ccc[nH]1)C(=O)N2` is 70.2%. On the same count and under the same terms, the figure for `CCOC(=O)c1c(C)n(-c2ccc(Cl)cc2)c2ccc(OC(=O)/C=C/c3ccccc3)cc12` is 102%; for `Cc1nnc2c3nnc(-c4ccc(Cl)cc4)n3c3ccccc3n12` it is 102%; for `CCOc1ccc2c(c1)CC[C@@H]1[C@@H]2CC[C@]2(C)[C@@H](O)[C@@H](O)C[C@@H]12` it is 108%.

With `COC(=O)[C@]12CC[C@@H](C)[C@H](C)[C@@H]1C1=CC[C@@H]3[C@@]4(C)CC(=O)[C@H](O)[C@@](C)(CO)[C@@H]4C(=O)C[C@@]3(C)[C@]1(C)CC2`, the growth was -61.1% (active).

On to `CCCCn1c(=O)[nH]c2c(c1=O)C(c1ccc(Cl)cc1)c1c([nH]c(=O)n(CCCC)c1=O)N2`, for which the growth is 103%. The same measure, in the same setting: the figure for `CCC(CCNc1cc(OC)cc2cccnc12)CN1C(=O)c2ccccc2C1=O` (configuration not stated) is 105%; for `COc1ccc(C(=O)c2sc3nc(-c4cccs4)ccc3c2N)cc1OC` it is 82%; for `O=C/C=C/c1ccc([N+](=O)[O-])cc1Cl` it is 111%.

`Cc1ccc(-c2cc(C(=O)Nc3ccc(S(=O)(=O)N4CCCCC4)cc3)[nH]n2)c(O)c1`: the growth is 68.8%. On to `COc1ccc(Nc2nc(NCc3ccccc3)c3ccccc3n2)cc1`, for which the growth was 91.5%.

With `COc1ccc(-c2nnc(SCC(=O)c3ccccc3)o2)cc1`, the growth is 86.1%.

On to `CC(=O)Oc1c(C)c(C)c2c(c1C)CCC(C)(CC(=O)OCCCCCCCCCCC[P+](c1ccccc1)(c1ccccc1)c1ccccc1)O2` (configuration not stated), for which the growth was -61% (active). On the same count and under the same terms, the figure for `Cc1ccccc1[P+](Cc1ccccc1)(c1ccccc1)c1ccccc1` is 16.5%.
